# Many of the other results were omitted from the sample, so hits are more common in it than they were.
# KDM5B inh: Primary screen for KDM5B Histone Demethylases FDH-coupled qHTS | Lysine-specific demethylase 5B (Homo sapiens), Q9UGL1 | KDM5B demethylase, FDH-coupled NADH fluorescence (FDH is formaldehyde dehydrogenase) | 2.6% of 220,000 active | Potency, µM (series often up to 57.7 µM), actives largely listed as inhibitors; active means well fitted inhibition curve with a large enough effect; further: 0% is about no effect; nearly all actives have a fitted effect of over 70% in size
# Target sequence (Q9UGL1 whole entry, looked up): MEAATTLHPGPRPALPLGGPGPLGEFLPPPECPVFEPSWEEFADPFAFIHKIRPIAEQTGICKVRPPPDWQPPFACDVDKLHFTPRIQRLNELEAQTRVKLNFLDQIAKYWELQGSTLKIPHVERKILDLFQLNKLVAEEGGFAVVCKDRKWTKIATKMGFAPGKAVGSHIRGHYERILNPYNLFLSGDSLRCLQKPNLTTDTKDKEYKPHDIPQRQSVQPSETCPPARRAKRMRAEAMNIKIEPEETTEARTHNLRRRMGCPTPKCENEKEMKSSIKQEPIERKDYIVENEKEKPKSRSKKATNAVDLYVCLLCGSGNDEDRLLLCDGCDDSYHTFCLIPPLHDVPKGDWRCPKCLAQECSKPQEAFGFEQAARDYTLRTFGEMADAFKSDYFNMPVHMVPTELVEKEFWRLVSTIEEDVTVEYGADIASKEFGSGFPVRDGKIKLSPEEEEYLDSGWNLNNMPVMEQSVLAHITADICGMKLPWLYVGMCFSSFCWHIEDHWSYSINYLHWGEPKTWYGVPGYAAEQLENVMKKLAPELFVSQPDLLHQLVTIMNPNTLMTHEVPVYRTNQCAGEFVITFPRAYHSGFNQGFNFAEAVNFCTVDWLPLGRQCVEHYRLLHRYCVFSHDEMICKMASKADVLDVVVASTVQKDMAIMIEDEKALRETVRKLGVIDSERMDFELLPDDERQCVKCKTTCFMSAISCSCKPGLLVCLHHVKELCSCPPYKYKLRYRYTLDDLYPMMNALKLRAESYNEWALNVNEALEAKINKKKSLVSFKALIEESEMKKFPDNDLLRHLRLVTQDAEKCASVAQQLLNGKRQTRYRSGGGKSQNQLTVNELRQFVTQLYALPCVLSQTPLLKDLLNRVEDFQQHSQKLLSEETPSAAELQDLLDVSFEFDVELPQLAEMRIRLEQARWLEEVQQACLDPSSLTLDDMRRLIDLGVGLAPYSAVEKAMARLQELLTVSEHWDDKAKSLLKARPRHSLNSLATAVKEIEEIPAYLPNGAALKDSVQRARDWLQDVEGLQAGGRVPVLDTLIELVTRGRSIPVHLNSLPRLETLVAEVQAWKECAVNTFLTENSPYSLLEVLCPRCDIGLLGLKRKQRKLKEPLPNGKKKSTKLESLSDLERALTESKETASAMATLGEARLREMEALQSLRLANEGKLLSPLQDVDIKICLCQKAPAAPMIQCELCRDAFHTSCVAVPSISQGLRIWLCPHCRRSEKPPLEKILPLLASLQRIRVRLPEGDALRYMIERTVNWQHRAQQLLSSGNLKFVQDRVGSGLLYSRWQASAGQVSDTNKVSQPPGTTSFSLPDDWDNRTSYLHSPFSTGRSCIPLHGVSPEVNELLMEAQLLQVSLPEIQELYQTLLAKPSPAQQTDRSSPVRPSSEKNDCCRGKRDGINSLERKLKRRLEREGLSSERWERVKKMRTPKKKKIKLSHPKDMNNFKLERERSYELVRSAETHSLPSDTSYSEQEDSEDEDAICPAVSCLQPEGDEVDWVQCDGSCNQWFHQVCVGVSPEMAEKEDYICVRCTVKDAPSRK
#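 Here, H3K4me3 peptide (12.5 µM in substrate mix) is demethylated by KDM5BΔAP, 200 nM final, after 10 min compound exposure. Formaldehyde product is coupled through FDH (0.25 U/mL in mix) to NADH fluorescence; 30-min ΔRFU feeds dose-response curves.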
# Active calls of the source: *; i = inactive. Potency means the concentration at half of the fitted maximal effect.
SMILES,KDM5B inh
CC(C(=O)N1CCc2ccccc2C1)N(C)Cc1c(F)cccc1Cl (configuration not stated),i
CCN(Cc1ccc(OC)c(OC)c1)C(=O)c1cc(C)nc2ccccc12,i
CC(C)c1cc(C(=O)N[C@@H]2COCC[C@@H]2Oc2cccc(F)c2)nc(N)n1,28µM*
Cc1ccsc1C(=O)OCC(=O)c1ccccc1,i
O=C(Cn1c(=O)oc2cc(S(=O)(=O)N3CCOCC3)ccc21)c1ccc2c(c1)OCCO2,i
CC(Oc1ccc(Cl)cc1Cl)C(=O)NC(c1ccccc1)c1ccccc1 (configuration not stated),i
N#Cc1cccc(CN2CCc3nc(C(=O)Nc4cccc(C(F)(F)F)c4)oc3CC2)c1,35µM*
CSc1ccccc1NC(=O)c1ccc2c(c1)NC(=O)CO2,i
CCN(CC)S(=O)(=O)c1ccc2c(c1)nc(SCC(=O)Nc1ccc3c(c1)OCO3)n2CC,i
Cc1noc(-c2cccs2)c1C(=O)NC(C)c1ccccc1 (configuration not stated),25µM*
COCc1ccc2c(c1)c(OC(C)(C)C(=O)N1CCN(CCO)CC1)nn2Cc1ccccc1,i
C=C(C)CN1CCN(c2nc3c(c(=O)[nH]c(=O)n3C)n2Cc2cccc(Cl)c2)CC1,i
Fc1ccc(OC2CN(Cc3ccccc3)C2)cc1F,i
O=c1c2ccccc2nc(SCc2nc3ccccc3o2)n1C1CC1,i
O=C1N(CC2CCC2)CCCC12CCN(S(=O)(=O)N1CCOCC1)C2 (configuration not stated),i
CC1=Nc2cc(C(=O)NCCCN(C)C)ccc2Sc2ccc(Cl)cc21,i
O=C(NC1CCN(c2cc(-c3cccs3)[nH]n2)CC1)c1ccc(F)cc1F,i
Cc1ccccc1C1CCCN1S(=O)(=O)c1cccc2nsnc12 (configuration not stated),i
CCc1ccc(-c2nc(C3CC(=O)N(c4ccc(Cl)cc4)C3)no2)cc1 (configuration not stated),i
COc1ccc2nc3n(c2c1)[C@@H](CNCc1ccccc1)COC3,i
Cc1nn(C)c2sc(C(=O)NCCc3ccc(C(=O)O)cc3)cc12,i
Clc1cc(NCCc2ccccn2)n2nccc2n1,i
Fc1ccc(-c2cnc3n2C[C@H](CNCc2ccc4c(c2)OCO4)OC3)cc1,i
Cc1ccc(C(=O)NC(=S)NNC(=O)c2ccc(NC(=O)c3ccccc3)cc2)cc1,i
COc1ccc(C(C)=O)cc1CC(=O)Oc1cc(Cl)ccc1Cl,i
SMILES,KDM5B inh
Cc1c(-c2cn(C)c(=O)n3cc(COc4ccccc4)nc23)cnn1C,i
O=C1[C@@H]2C[C@@H](CN2Cc2ccccc2)Oc2ccccc2N1CC1CC1,i
COc1ccccc1N1CCN([C@H]2[C@@H]3OC[C@@H](O3)[C@@H](NCc3ccc(-c4ccccc4)cc3)[C@@H]2O)CC1,i
O=C(c1ccncc1)N1CCC2(CC1)CC(N(Cc1ccc(F)cc1)C1CC1)CCO2 (configuration not stated),32µM*
COC(=O)Cn1c(=O)c2c3c(sc2n(Cc2ccc(F)cc2)c1=O)COC(C)(C)C3,i
CCC(C(=O)c1ccc(OC)cc1)C(=O)c1ccc(OC)cc1,i
O=C(c1cccnn1)N1CCC2(CCCN(C3CCOCC3)C2=O)C1 (configuration not stated),i
Cc1ccccc1S(=O)(=O)N1CCC(CCC(=O)Nc2cccnc2)CC1,i
COc1ccc2[nH]c3c(c2c1)CCN(C)C31CCN(C(=O)c2cccc(C)c2)CC1,i
COc1cccc(CCC(=O)Nc2nc(C)c(C(C)=O)s2)c1OC,i
O=C(NCc1n[nH]c(=O)c2ccccc12)c1ccc(Cl)cc1,i
Cn1nccc1C(=O)N1CCOc2ccc(CN3CCc4ccccc4C3)cc2C1,i
CSCC(=O)Nc1nn(-c2ccc(F)cc2)c2cccc(N3CCOCC3)c12,25µM*
O=C(CCNS(=O)(=O)c1ccc2[nH]c(=O)ccc2c1)N1CCN(c2ccc(Cl)cc2)CC1,i
CN1Cc2cccn2CC1CNC(=O)c1cccs1 (configuration not stated),20µM*
Cc1ccc(-c2nc(CSCC(=O)NCc3cccs3)c(C)o2)cc1,i
CCN1CCN(c2nc(Nc3ccc(OC)cc3)c3nccnc3n2)CC1,i
COc1ccc(C(=O)Nc2ccc(-c3noc([C@@H]4CCCN4CCCc4ccccc4)n3)cn2)cc1,25µM*
Cc1cc(/C=N/O)c(C)n1-c1ccncc1,i
O=C(Nc1ccccc1)c1cnc2c(c1)N([S+](=O)([O-])c1cccnc1)CCC2,i
O=C(Cc1ccsc1)N1CCCN(c2cc(-c3ccc(Cl)cc3)[nH]n2)CC1,i
Cn1nc(C(C)(C)C)cc1NC(=O)c1ccccc1,i
CC1(CCCCN2CCOCC2)COc2ccc(C(=O)NCc3ccccc3)cc2N1 (configuration not stated),40µM*
Cc1cc(C(=O)NC2CC2)c2c(C3CCCN3)noc2n1 (configuration not stated),i
COc1ccccc1-c1nnc(C2CCN(C(=O)c3ccccc3C)CC2)o1,i
SMILES,KDM5B inh
O=C(c1ccc(-c2ccco2)cc1)N1CCOc2ccc(CN3CCN(c4ccccn4)CC3)cc2C1,28µM*
COc1ccc(C(=O)Oc2ccc3c(=O)c(-c4ccccc4)c(C)oc3c2)cc1,i
Cc1cc(C)c2oc(C(=O)Nc3ccc(S(N)(=O)=O)cc3)cc(=O)c2c1,i
CC(=O)Nc1cccc(C(=O)NCCn2ccn3nc(-c4ccc(C)cc4C)cc3c2=O)c1,i
Cc1cc(C(=O)N2C[C@@H](CO)[C@H](c3ccncc3)C2)c(C)o1,i
O[C@@H]1C[C@@H](c2nc(-c3ccccn3)no2)N(Cc2cc3ccccc3o2)C1,32µM*
Cc1ccc(Oc2nc(-c3ccncc3)nc3ccccc23)cc1,i
CC(=O)NCc1ccc(C(=O)CCl)o1,i
CCOC(=O)C1=C(CN(CCOC)Cc2ccco2)NC(=O)NC1c1ccc(OC(C)C)cc1 (configuration not stated),i
COc1ccc(Cl)cc1N(CC(=O)N1CCc2ccccc2C1)S(C)(=O)=O,i
COc1ccc(C(=O)N[C@H]2[C@H](O)[C@H](O)C[C@@H]2c2cccnc2)cc1,i
COc1cc(O)ccc1CN1CCn2nnc(CCC(=O)N3CCCC3)c2C1,14µM*
Cn1c(=O)c2c(ncn2CC(=O)Nc2ccc3c(c2)OC2(CCCC2)O3)n(C)c1=O,i
COc1ccc2[nH]c(=O)c(CN(C(=O)c3ccccc3Cl)c3ccccc3)cc2c1,i
COc1ccc(OC)c(CN2CCCn3nc(C)c(-c4ccnn4C(C)C)c32)c1,i
CS(=O)(=O)N1CCc2cc(C(=O)Nc3ccc(-c4nnc5n4CCCCC5)cc3)ccc21,i
O=C(NCc1ccc(F)cc1)c1cc(C2CC2)nc2onc(C3CCCNC3)c12 (configuration not stated),i
O=C(Nc1cccn2nc(C3CCC3)nc12)c1ccc(F)cc1F,32µM*
COc1cccc(N2CCN(C(=O)c3cc4cc(Cl)ccc4[nH]3)CC2)c1,i
O=C(c1noc2c1CCCC2)N1CCOc2ccc(CN3CCN(c4ccccn4)CC3)cc2C1,i
Cc1noc(-c2ccccc2Cl)c1C(=O)NCc1cc(F)cc(F)c1,i
COc1ccccc1-n1cc(-c2ccnc(N3CC(n4cccn4)C3)n2)cn1,32µM*
Cn1cc(-c2cnc(Nc3ccc(F)c(Cl)c3)c3c2CCO3)cn1,32µM*
